D1 ag – Allosteric Agonists of the Human D1 Dopamine Receptor: qHTS; D(1A) dopamine receptor (Homo sapiens), P21728; hit rate 1% among 360,000; HEK293 T-REx D1 cells, calcium flux, agonist mode; activation, % at 2 µM; in the data active = activation above about 30%
Target sequence (P21728 whole entry, looked up): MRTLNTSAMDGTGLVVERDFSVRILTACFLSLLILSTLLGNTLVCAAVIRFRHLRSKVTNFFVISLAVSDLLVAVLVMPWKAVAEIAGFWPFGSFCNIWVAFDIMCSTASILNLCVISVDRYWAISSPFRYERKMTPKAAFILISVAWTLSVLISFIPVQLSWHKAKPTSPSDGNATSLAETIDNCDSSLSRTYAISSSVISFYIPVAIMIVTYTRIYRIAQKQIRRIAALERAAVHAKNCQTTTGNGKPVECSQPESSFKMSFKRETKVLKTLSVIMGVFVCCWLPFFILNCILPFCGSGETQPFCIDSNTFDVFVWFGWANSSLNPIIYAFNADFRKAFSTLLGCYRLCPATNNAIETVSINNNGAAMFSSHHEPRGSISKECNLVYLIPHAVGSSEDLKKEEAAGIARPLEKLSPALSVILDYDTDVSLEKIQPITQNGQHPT
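Agonism was scored from calcium flux recorded over 180 s (1 read/s) after pintool compound addition, following a 10-cycle baseline. Cells were inducible force-coupled HEK293 TREx D1, plated overnight at 30 C and loaded with no-wash calcium dye.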
D1 antag – Antagonist of Human D 1 Dopamine Receptor: qHTS. D(1A) dopamine receptor (Homo sapiens), P21728. HEK293 TREx D1 cells, calcium flux, dopamine EC80; hits give low values. activity change, negative = inhibition, % at 10 µM. hit rate 3.2% among 360,000. AID 504652, 2011; in the data active = activity change below about -30%
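After overnight tetracycline induction at 30 C, force-coupled D1 HEK293 cells took up a no-wash calcium dye at room temperature. Compounds were added and monitored 180 s, and the response to EC80 dopamine was then recorded.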
ERG-DNA inh – qHTS for Small Molecule Inhibitors of the ERG Ets/DNA interaction; Transcriptional regulator ERG (Homo sapiens), P11308; fluorescence polarization, His-ERG Ets domain / labelled DNA; Potency, µM (top dose mostly 76.9 µM), hits mostly inhibitors; hit rate 0.028% among 370,000; active = well fitted inhibition curve with a large enough effect in the polarisation, with a control signal flat; inconclusive = small, poorly fitted or top-dose-only effect, or effect the other way, or a change in a side signal; inactive = no such curve, though single readings can be large or run the other way; the % refers to the polarisation;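 also: polarization taken with two DNA probes labelled with fluorescein and Texas red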
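His-tagged ERG Ets domain (1 uM in the protein solution; 300mM KCl, 50mM Tris-HCl, 1mM EDTA, 1mM DTT, pH 7.5) received compound, then a probe mix of 5 nM fluorescein-DNA and 100nM Texas-615-DNA. Fluorescence polarization was read for both dyes.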
DRD3 agonist – qHTS of D3 Dopamine Receptor Agonist: qHTS | D(3) dopamine receptor (Homo sapiens), P35462 | D3R DiscoveRx beta-arrestin cells, luminescence, 90 min | max activation, % | hit rate 0.58% among 410,000; in the data active = max activation above about 30%
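Cells at 1500/well, incubated overnight, then treated with pinned compounds (dopamine as control) for 90 min at 37 degrees C. DiscoveRx reagent added for 30 - 60 minutes at room temperature; luminescence read.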
D1 PAM – Potentiators of Human D1 Dopamine Receptor: qHTS; hit rate 0.036% among 360,000; D(1A) dopamine receptor (Homo sapiens), P21728; AID 504651, 2011; HEK293 TREx D1 cells, calcium flux, dopamine EC20 potentiation; potentiation, % at 10 µM; in the data active = potentiation above about 30%
DRD3 antagonist – qHTS of D3 Dopamine Receptor Antagonist: qHTS. D(3) dopamine receptor (Homo sapiens), P35462. D3R cells, DiscoveRx beta-arrestin luminescence, antagonist mode; hits give low values. max response, negative = inhibition, %. hit rate 2.5% among 360,000; in the data active = max response below about -50%; inconclusive = no clear call, values can overlap the other calls
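Cells expressing the human receptor were seeded at 1500 cells/well, incubated overnight at 37 degrees C in 5% CO2, then exposed to library compounds with dopamine controls for 90 minutes at 37 degrees C before luminescent detection.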
Large screens that a line does not name were inactive. Rows were chosen to be rich in hits. Some 6.1% of all compounds tested hit in one or more screens of this group.

CN(C)CCNC(=O)C1CC(=O)N(c2ccc(F)c(Cl)c2)C1 (stereo unspecified)	none
Cn1c(CCc2ccc(N)cc2)nc2ccccc21	DRD3 antagonist -51
O=C1c2cccc3c(N4CCCCC4)ccc(c23)C(=O)N1c1ccccc1O	D1 ag 203.6
O=C(NCc1cn(-c2ccccc2)nc1-c1ccccc1)c1cc([N+](=O)[O-])cc([N+](=O)[O-])c1	DRD3 antagonist inconclusive
O=[N+]([O-])c1ccc(O)c(C=Nc2ccc3c(c2)OCO3)c1	DRD3 antagonist -68.3
Cc1nnc(SCC(=O)NCC2COc3ccccc3O2)s1 (stereo unspecified)	D1 antag -31
O=C(Nc1ccccc1)c1nc[nH]c1C(=O)N1CCN(c2ccccc2)CC1	none (no result: D1 antag)
Cc1ccc(CSc2nc3ccccc3c3nc(CCn4c(C)nc5ccccc54)nn23)cc1	none (no result: DRD3 antagonist)
CCOc1ccc(C(C)=O)cc1CSc1nnc(-c2ccoc2C)n1N	none
COC(=O)c1ccc(NC2=CC(=O)CC(C)(C)C2)cc1	none
Cc1onc(-c2ccccc2)c1C(=O)Nc1sc2c(c1C#N)CCC(C)C2 (stereo unspecified)	DRD3 agonist 32 (no result: ERG-DNA inh)
Cc1ccc(NC(=O)Cc2ccc(Cl)cc2)cc1S(=O)(=O)N1CCCCCC1	none
CN(C)CCCn1c(SCC(=O)N2c3ccccc3Sc3ccccc32)nc2ccccc2c1=O	D1 ag 37.8
COc1ccc(OC)c(Nc2nc(-c3cccs3)cs2)c1	none (no result: ERG-DNA inh)
CCN(CC)c1ccc(-n2c(C)c(C(C)=O)c(C(C)=O)c2C)cc1	none
Cn1c(CCCNC(=O)c2ccccc2)nc2ccccc21	DRD3 antagonist -54
On1nnc2ccc3ccccc3c21	none
COC(=O)[C@@]1(Sc2ccc(C)cc2)CC(=O)N[C@@H]1c1ccccc1	none (no result: D1 ag, D1 antag, ERG-DNA inh, D1 PAM)
c1ccc(-c2cn3nc(-c4ccccc4)c(-c4ccccc4)nc3n2)cc1	D1 ag 73
CCOC(=O)/C=C/C(=O)Nc1ccc(Oc2ccccc2)cc1	D1 antag -36
Cc1ccc(NC(=O)NC2CC(=O)N(c3ccc4c(c3)OCCO4)C2)c(C)c1 (stereo unspecified)	D1 antag -47
O=c1c(-c2cccc3ccccc23)[n+]([O-])c2ccccc2n1O	DRD3 antagonist -53
COc1ccccc1OCC(=O)Nc1ccc2c(c1)n(C)c(=O)n2C	none
O=C(CCN1C(=O)COc2ccccc21)NCCN1CCN(c2ccccc2F)CC1	DRD3 antagonist -64.1 (no result: ERG-DNA inh)
COc1ccc2nc(SCC(=O)NCC3CCCO3)c(C#N)cc2c1 (stereo unspecified)	none
C/C=C/c1ccc(OCCCNC2CCCC2)c(OC)c1	DRD3 antagonist -61
Cc1ccc(OC(=O)c2cc(=O)c3ccccc3o2)cc1	none
COc1ccc(OCC(=O)c2c(O)c3ccccc3oc2=O)cc1	DRD3 antagonist -113.7
Cc1cc(OCC(=O)Nc2ccncc2)c(C)cc1Br	D1 antag -33
NC(=O)c1ccccc1NC(=S)NC(=O)CCc1ccccc1	D1 antag -74, DRD3 antagonist inconclusive
Cc1cc(C(=O)Nc2ccccc2Cl)n(-c2ccccc2)n1	none
COc1cccc(C2C(C#N)=C(N)SC(c3ccccc3)C2[N+](=O)[O-])c1 (stereo unspecified)	none
C=CCc1cc(Cl)ccc1OCCNCCCOC	DRD3 antagonist -59
O=c1ccc2cc(S(=O)(=O)N3CCN(c4ccccc4F)CC3)ccc2[nH]1	D1 antag -34.4
COc1ccc(Cl)cc1NC(=O)N1CC(=O)Nc2sc3c(c2C1c1ccccc1)CCCC3 (stereo unspecified)	none (no result: DRD3 antagonist)
COc1ccc(Cl)cc1-n1c(/C=C/c2cccc3ccccc23)nc2ccccc2c1=O	D1 antag -35 (no result: DRD3 antagonist)
COC(=O)C1=NN(c2ccccc2OC)C2C(=O)N(c3ccccc3OC)C(=O)C12 (stereo unspecified)	none (no result: ERG-DNA inh)
CCNCc1cc(Cl)c(OCc2ccccc2)c(OCC)c1	D1 ag 55
Cc1ccc(S(=O)(=O)N2CCC(C(=O)NCCc3ccc(S(N)(=O)=O)cc3)CC2)cc1	DRD3 agonist 37.3
COc1cccc(C(=O)N2CCN(Cc3ccccn3)CC2)c1	none
N#C/C(=C/c1ccc(N2CCCCCC2)o1)c1cccc(F)c1	DRD3 antagonist -61
CN(Cc1nccs1)C(=O)c1cc(COc2cccc3cnccc23)on1	D1 antag -32
COc1ccc(CC(=O)Nc2ccccc2NC(=O)Cc2ccc(OC)cc2)cc1	none
COc1ccccc1NS(=O)(=O)c1ccc(NC(=O)N2CCCCC2)cc1	D1 antag -46
O=c1c(Cl)c(Cl)cnn1Cc1nnc(-c2ccccc2Br)o1	D1 ag 236, DRD3 antagonist -81
c1ccc(C2(CN3CCNC[C@H]3Cc3cccc4ccccc34)CC2)cc1	D1 ag 76.5, D1 antag -55.5
COCCNC(=O)C1(C)CCCN(Cc2ccc(C)c3ccccc23)C1 (stereo unspecified)	DRD3 antagonist -52 (no result: D1 ag, D1 antag, ERG-DNA inh, D1 PAM)
CCn1c(SCC(=O)NC)nnc1C(C)C	DRD3 antagonist -52
O=C(CN1CCN(c2cccc(Cl)c2)CC1)Nc1ccc([N+](=O)[O-])cc1C(=O)Nc1ccccc1F	none
COc1ccc(CNC(=O)c2cccc(NC(=O)c3ccccc3)c2)cc1	none
CN1CCN(C(=S)C(=O)NCc2ccccc2)CC1	none
COC(=O)c1sc(NC(=S)NC(=O)c2ccccc2Cl)nc1C	DRD3 antagonist inconclusive
O=C(CCCOc1ccc(Cl)cc1Cl)Nc1nnc(C2CC2)s1	none
Nc1nonc1N/N=C\c1ccccc1	none
COc1cccc(NC(=O)Cc2ccccc2)c1	none
Cc1ccc(F)cc1NC(=O)Cc1ncc(C(F)(F)F)cc1Cl	none
Cc1c(C(=O)N(C)C)sc(NC(=O)c2cc([N+](=O)[O-])cc([N+](=O)[O-])c2)c1C#N	DRD3 antagonist -91
CC(=O)c1ccccc1OCCCOc1cccc2cccnc12	none (no result: D1 ag, D1 antag, D1 PAM)
O=C(O)C(Sc1ccncn1)c1ccccc1 (stereo unspecified)	D1 antag -35
Cc1nnc(SCCn2c(N3CCCC(C)C3)nc3c2c(=O)[nH]c(=O)n3C)s1 (stereo unspecified)	none
COc1ccc(NC(=O)c2nnn(Cc3ccccc3C)c2N)c(OC)c1	none (no result: DRD3 antagonist)
CC(=O)Nc1ccc2c(c1)CCc1ccccc1-2	none

Screening results from PubChem BioAssay.
